Measurements: PubChem BioAssay AID1700 (The Scripps Research Institute Molecular Screening Center, 2009)
Screen size: about 290,000 compounds; about 670 (0.23%) were called active. The sample as a whole holds a higher share of actives than the screen did. A number with no mark means an inactive call.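 The calls were made as follows: active = inhibition above a per-plate limit of that plate's mean compound inhibition plus 3 SD (cut at about 60% in these data); inactive = the rest.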

Assay: KLF5 expression inhibitors, primary screen, DLD-1 cells, luminescence (AID 1700);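 also: 0% = DMSO wells and 100% = LY294002 at 200 µM; higher means less KLF5 promoter-driven luciferase light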
Settings: DLD-1 KLF5 promoter-luciferase reporter, at 5 µM, stronger effect = higher value
Molecule COc1cccc(/C=N/Nc2cc(C)nc(-c3ccccc3O)n2)c1O has an inhibition of -137%.
For Cn1cc(C(=O)c2ccc(Cl)cc2Cl)cc1C(=O)NN, the inhibition was -35.5%.
With CCC(=O)Nc1ccc2nn(-c3ccc(F)cc3)nc2c1 the inhibition was -97%.
Molecule CCCOc1ccccc1C1CC(=O)Nc2cc3c(cc21)OCO3 (stereo not given) has an inhibition of 46.2%.
In the case of Cc1ccc(S(=O)(=O)N(Cc2ccccc2)c2ccccn2)cc1[N+](=O)[O-], the inhibition is reported as -20.6%.
Cc1c(CC(=O)NCC(=O)NCC(=O)O)c(=O)oc2cc3oc4c(c3cc12)CCCC4 gave an inhibition of -28.3%.
Molecule Cc1ccc(S(=O)(=O)N2CCN(C(=O)CSc3cc(C)ccc3C)CC2)c(C)c1 has an inhibition of -17.8%.
In the case of CC[C@H]1CN2CCc3cc(OC)c(OC)cc3[C@@H]2C[C@@H]1C[C@H]1NCCc2cc(OC)c(OC)cc21, the inhibition is reported as 106% (active).
COC(=O)CNC(=O)c1ccccc1F gave an inhibition of -16.9%.
COc1ccccc1CNS(=O)(=O)c1ccc2c(c1)NC(=O)CS2 gave an inhibition of -51%.
With CCOC(=O)c1sc(/N=C/Nc2nc(C)c(C(=O)OCC)s2)nc1C the inhibition was 6.72%.
In the case of CCOc1ccccc1CN1CCN(C2CCC2)CC1CCO (stereo not given), the inhibition is reported as 12%.
With COc1cc(NC(=O)C2=C(C)OCCS2)c(Cl)cc1C(=O)NCCN1CCN(C)CC1 the inhibition was -25.5%.
For O=S(=O)(c1cc(Cl)ccc1Cl)N1CCN(Cc2ccco2)CC1, the inhibition was -4.75%.
For COc1ccc(N=Cc2c(O)[nH]c3ccccc23)cc1OC, the inhibition was -9.79%.
In the case of CCOc1cc(C(=O)N2CCc3cc(OC)c(OC)cc3C2)ccc1OC(F)F, the inhibition is reported as 73.9% (active).
Work on COc1cc2c(cc1OC)CN(C(=O)c1cc(=O)c3ccccc3o1)CC2 yielded an inhibition of 37.6%.
In the case of Cc1ccc(-c2cn3cc([N+](=O)[O-])ccc3n2)cc1, the inhibition is reported as -2.85%.
For C=CCn1c(SCc2ccc(C(=O)NCCO)cc2)nc2ccccc2c1=O, the inhibition was -13.8%.
With COc1ccc(C(=O)Nc2ccccc2C(=O)N/N=C/c2ccc(O)c(OC)c2)cc1 the inhibition was 99.4% (active).
Work on COc1ccc(Nc2cc(Cl)ccc2C(=O)O)cn1 yielded an inhibition of -11.6%.
Molecule Cn1c(=O)c2c(nc(NCCNC(=O)c3ccco3)n2Cc2ccccc2F)n(C)c1=O has an inhibition of -15%.
Molecule Cn1cc(CCC(=O)NC2CC2)c2ccccc21 has an inhibition of -37%.
Molecule CCOCCCNc1c(CC)c(C)c(C#N)c2nc3ccccc3n12 has an inhibition of -21.6%.
Nc1ccc(-c2nnc(-c3ccccc3)o2)cc1 showed an inhibition of -131%.
For NS(=O)(=O)c1ccc(CCNS(=O)(=O)c2cccc3cccnc23)cc1, the inhibition was -50.1%.
Work on N#CCSc1nc(-c2ccccc2)nc2ccc(F)cc12 yielded an inhibition of -32.8%.
With CC[C@]1(c2ccccc2OC)C(=O)N(C(=O)OC)N1C(=O)OC the inhibition was -7.14%.
O=c1[nH]cccc1-c1nc2ccccc2n1Cc1ccc(Cl)cc1 gave an inhibition of -29.9%.
Cc1ccc(OC(=O)c2cncc(Br)c2)c(C)c1 showed an inhibition of -28.5%.
Cc1cc(=O)n2nc(N3CCC(C(=O)Nc4c(F)c(F)c(F)c(F)c4F)CC3)sc2n1 gave an inhibition of 13.4%.
Work on O=C(NCC1CCCO1)c1cc2c([nH]c3ccccc32)c(-c2ccc(F)cc2)n1 (stereo not given) yielded an inhibition of 12.1%.
CN(c1cccc(NC(=O)c2ccc(CN3CCc4ccccc4C3)cc2)c1)S(C)(=O)=O showed an inhibition of -29.8%.
In the case of COc1ccc(Cc2nnc(SCC(=O)Nc3ccc(C)c(C)c3)o2)cc1OC, the inhibition is reported as -24.5%.
For Cc1ccc(C(=O)N2CC(=O)Nc3ccc(F)cc3C2c2ccc(F)cc2)cc1 (stereo not given), the inhibition was -4.39%.
CCOC(=O)C1CCN(C(=O)Cn2nc(C)c3c(C)n(-c4ccccc4)nc3c2=O)CC1 gave an inhibition of -39.7%.
Molecule Cc1ccc2[nH]c(=O)c(CN(CC3COCCO3)C(=O)Nc3ccccc3C)cc2c1 (stereo not given) has an inhibition of 18.1%.
CCOc1ccc(C2C3=C(CCCC3=O)N(CC(=O)O)C3=C2C(=O)CCC3)cc1 gave an inhibition of 0.17%.
For Oc1c(Cl)cc(Cl)c(Cl)c1Cc1c(O)c(Cl)cc(Cl)c1Cl, the inhibition was 81% (active).
With CCc1ccc(OCC2c3cc(OC)c(OC)cc3CCN2C(C)=O)cc1 (stereo not given) the inhibition was -8.46%.
